What all share (assay): NCI-60 one-dose screen, 48 h (100 = growth as untreated, 0 = no growth, -100 = all killed)
Settings in all cases: 10 µM unless noted

Experiment [1] has as its system T-47D breast.
The test system of experiment [2] is BT-549 breast.
Experiment [3] relates to SW-620 colon.
Experiment [4] concerns MCF7 breast.
The subject of experiment [5] is HCT-116 colon.
Experiment [6] deals with KM12 colon.
Experiment [7] concerns HCC-2998 colon.
Experiment [8] concerns MDA-MB-435 melanoma.

Our source for the growth values is PubChem BioAssay (NCI).

About 83,000 compounds went through this panel and 20% of them were active in at least one assay; those are over-represented in the sample as a whole.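 Single-concentration screen, 48 h exposure, 96-well plates. Endpoint: percent growth. Below 10 = active.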 Values without a mark were called inactive. The source made the active and inactive calls.

On to `c1cc2ccc1CNCCN1CCNCc3ccc(cc3)Oc3ccc(cc3)CNCCN(CCNCc3ccc(cc3)O2)CCNCc2ccc(cc2)Oc2ccc(cc2)CNCC1`, for which the growth was -64.5% (active) in experiment [1]; 82.1% in experiment [2]; -75.5% (active) in experiment [3]; -75.4% (active) in experiment [4]; -89.7% (active) in experiment [5]; -88.6% (active) in experiment [6].
On to `CNC(=O)c1cc(Oc2cccc3nc(NC(=O)Nc4cc(C(F)(F)F)cc(C(F)(F)F)c4)ccc23)ccn1`, for which the growth is 15.5% in experiment [1]; 46.1% in experiment [2]; 63.8% in experiment [3]; 50.4% in experiment [4]; 36.7% in experiment [5]; 79.7% in experiment [7]. For the same compound, the growth in experiment [6] was 53.8%.
As for `Cn1cc(-c2nnc(-c3ccccc3)s2)c2cc(Br)cnc21`, the growth is 44% in experiment [1]; 104% in experiment [2]; 82.5% in experiment [3]; 40.5% in experiment [4]; 108% in experiment [5]; 101% in experiment [7]. In experiment [6], the growth was 87.6%.
For `Cc1cc(N2CCCCCC2)nc(N2CCN(CC(=O)Nc3ccc4c(ccn4Cc4ccccc4)c3)CC2)n1`, the growth in experiment [1] is 20.2%; in experiment [2] it was 59%; in experiment [3], 63.2%; in experiment [4], 24.1%; in experiment [5], 32%; in experiment [7], 91.7%. In addition, the growth in experiment [6] was 35%.
As for `COc1cc2c(=O)[nH]c3cc([N+](=O)[O-])ccc3c2cc1[N+](=O)[O-]`, the growth is 49.1% in experiment [1]; 50.4% in experiment [2]; 35.5% in experiment [3]; 16.5% in experiment [4]; 21.5% in experiment [5]; 62.8% in experiment [7]. Besides, in experiment [6], the growth was 53.3%.
Take `CC(C)(C)c1cc(C(=O)Nc2ccccc2C(=O)NCCN)cc(C(C)(C)C)c1`: the growth in experiment [1] is -14.6% (active); in experiment [2], 99.2%; in experiment [3], -56.8% (active); in experiment [4] it was -63.1% (active); in experiment [5] it was -94.7% (active); in experiment [7], -59.1% (active). Also, in experiment [6], the growth was -62.2% (active).
As for `CCn1cc(-c2ccnc(NCCNS(=O)(=O)c3cccc4ccccc34)c2)c(-c2cccc(O)c2)n1`, the growth in experiment [1] was 85.9%; in experiment [2], 109%; in experiment [8], 96.1%; in experiment [5] it was 87.3%; in experiment [7], 122%; in experiment [6] it was 99.1%.
Take `O=C(NNc1ccc(-c2ccccc2)nn1)c1ccccc1`: the growth in experiment [1] is 98.8%; in experiment [2] it was 94.6%; in experiment [8], 101%; in experiment [4], 92%; in experiment [5] it was 91.3%; in experiment [6], 102%.
As for `CC(C)=CC/C=C(/C)[C@H]1CC[C@]2(C)[C@@H]1CC[C@@H]1[C@@]3(C)CC/C(=N/O)C(C)(C)[C@@H]3CC[C@]12C`, the growth in experiment [1] is 27.2% [100 µM]; in experiment [2], 61.5% [100 µM]; in experiment [3] it was 61.3% [100 µM]; in experiment [4], 36.1% [100 µM]; in experiment [5] it was 24.1% [100 µM]; in experiment [7], 69.5% [100 µM]. Moreover, the growth in experiment [6] was 51.6% [100 µM].
`CCN(CC)c1ccc2cc(C(Nc3ccc(Br)c(C(F)(F)F)c3)c3nnnn3C(C)(C)C)c(=O)oc2c1` (centres undefined): the growth in experiment [1] was 64.2%; in experiment [2], 97.3%; in experiment [3] it was 98.7%; in experiment [4], 73.8%; in experiment [5], 93.5%; in experiment [7], 106%. Further, the growth in experiment [6] was 102%.
On to `Clc1ccccc1/C=N\Nc1ccccn1`, for which the growth is 62.1% in experiment [1]; 114% in experiment [2]; 102% in experiment [3]; 28.4% in experiment [4]; 107% in experiment [5]; 111% in experiment [7]. In addition, the growth in experiment [6] is 87.2%.
Take `C[C@H]1[C@H](C)CC[C@]2(COC(=O)CCC(=O)O)CC[C@]3(C)C(=CC[C@@H]4[C@@]5(C)CCCNC(C)(C)[C@@H]5CC[C@]43C)[C@H]12`: the growth in experiment [1] was 36.7% [100 µM]; in experiment [2], 64% [100 µM]; in experiment [3] it was 87.7% [100 µM]; in experiment [4] it was 54.9% [100 µM]; in experiment [5], 40.5% [100 µM]; in experiment [6], 78% [100 µM].
Consider `COc1ncc(-c2ccc3nccc(C#CCCCCC(=O)NO)c3c2)cc1NS(=O)(=O)c1ccc(F)cc1F`, for which the growth in experiment [1] was -22.6% (active); in experiment [2], -13.2% (active); in experiment [3], -30.9% (active); in experiment [4], 2.33% (active); in experiment [5], -50.3% (active); in experiment [7] it was 7.27% (active). In addition, the growth in experiment [6] was 9.84% (active).
`COC(=O)[C@]1(C)CC[C@]2(C)CC[C@]3(C)C(=CC(=O)[C@@H]4[C@@]5(C)CCC(=O)NC(C)(C)[C@@H]5CC[C@]43C)[C@@H]2C1`: the growth in experiment [1] is -10.7% [100 µM] (active); in experiment [2], -78.6% [100 µM] (active); in experiment [3], -54.8% [100 µM] (active); in experiment [4] it was -49.7% [100 µM] (active); in experiment [5] it was -72.5% [100 µM] (active); in experiment [7], -89.2% [100 µM] (active). The growth in experiment [6] is -80.1% [100 µM] (active).
Regarding `Cn1cc(-c2noc(C(=O)c3cn(C)c4ncc(Br)cc34)n2)c2ccccc21`, the growth in experiment [1] is 99.7%; in experiment [2], 98%; in experiment [8], 99.9%; in experiment [4], 90.5%; in experiment [5] it was 99.6%; in experiment [6], 96.7%.
As to `O=c1[nH]cnc2c1ccn2C1OC(CO)C(O)C1O` (centres undefined), the growth is 54.1% in experiment [1]; 75.8% in experiment [2]; 33.5% in experiment [3]; 24.9% in experiment [4]; 54.9% in experiment [5]; 69.3% in experiment [7]. Further, the growth in experiment [6] was 75.1%.
As for `CCOC(=O)c1nc2c3ccccc3ccn2c1C(=O)OC`, the growth in experiment [1] is 76.4%; in experiment [2] it was 97%; in experiment [3], 100%; in experiment [4] it was 97.6%; in experiment [5], 97.5%; in experiment [7], 91.1%. Moreover, in experiment [6], the growth was 107%.
